The text below walks through data of PubChem BioAssay.

Activity calls are given as the source filed them. Unless noted, how the calls were made is not given here.

The test system of assay [1] is XIP peptide (Xip251-270) binding. Put plainly: XIP fragment 251-270 binding compounds – biochemical, small-molecule microarray, fluorescence 635/667 nm, 0.1 µg/mL protein, primary screen (AID 1182). Conditions: fluorescent protein binding, 635 nm, higher = more signal, called active from +8 up or from −8 down.
The subject of the next assay is XIP peptide (Xip251-270). The assay is described as follows: compounds binding XIP fragment 251-270 – biochemical, small-molecule microarray, fluorescence 635/667 nm, 0.5 µg/mL protein, primary screen (AID 1183). The note with it: fluorescence 635 nm, higher = more signal.
A short description of assay [2]: blood-stage malaria parasite viability loss – strain 3D7, DAPI fluorescence, 100 nL, primary screen (AID 1184).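 Further: parasites grown inside human red blood cells in medium with human serum.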 Conditions: P. falciparum 3D7 growth, 3 d, higher = more signal.
Assay [3] addresses Homeobox protein Hox-A13 (Mus musculus) (UniProt Q62424). Put plainly: disruptors of Hoxa13 oligonucleotide interaction – biochemical, fluorescence polarization, labeled oligonucleotide, primary screen (AID 1185). The note with it: Hoxa13:DNA binding, 15 min, higher = more signal, called active from +8 up or from −8 down. Background: In fluorescence polarisation assays a small probe gives low polarisation when free and higher when bound to something large.

Assay [4] in a line: blockers of DNA damage checkpoint Chk1 activation – imaging, HeLa, hydroxyurea, phospho-Chk1 antibody, percent positive cells, primary screen (AID 1186). Conditions: hydroxyurea-induced phospho-Chk1 immunofluorescence imaging, higher = more signal.
A short description of assay [5]: blockers of DNA damage checkpoint Chk1 activation – imaging, HeLa, hydroxyurea, phospho-Chk1 nuclear intensity, primary screen (AID 1187). The note with it: hydroxyurea-induced phospho-Chk1 immunofluorescence imaging, higher = more signal.

Homeobox protein Hox-A13 (Mus musculus), sequence (Q62424 whole entry, looked up): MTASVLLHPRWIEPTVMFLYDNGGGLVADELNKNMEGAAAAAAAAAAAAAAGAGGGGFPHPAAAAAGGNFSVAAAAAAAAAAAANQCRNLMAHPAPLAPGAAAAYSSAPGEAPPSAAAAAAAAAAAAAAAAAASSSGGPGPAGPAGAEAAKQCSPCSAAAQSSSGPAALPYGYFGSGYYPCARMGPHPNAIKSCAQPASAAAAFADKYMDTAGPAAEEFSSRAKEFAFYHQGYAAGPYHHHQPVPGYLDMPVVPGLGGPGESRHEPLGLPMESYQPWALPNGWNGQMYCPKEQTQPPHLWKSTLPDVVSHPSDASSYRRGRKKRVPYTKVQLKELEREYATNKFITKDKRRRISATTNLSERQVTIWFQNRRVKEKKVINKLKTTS

With `CCOC(=O)C1=C[C@@H](C(C)(C)C)N(S(=O)(=O)c2ccc(C)cc2)[C@H]1c1ccc(F)cc1`, the composite z-score in assay [1] is 0.475 (inactive); in the assay on XIP peptide (Xip251-270), 0.106. The z-score is -1.92 in assay [2], -0.636 (inactive) in assay [3], -0.324 (inactive) in assay [4] and -0.725 (inactive) in assay [5].
Consider `CN1C(=O)C2C=CC(C(O)C3CC=CCC3)N(N(c3ccccc3)c3ccccc3)C2C1=O` (stereo unspecified), for which the composite z-score in assay [1] is 0.241 (inactive); with XIP peptide (Xip251-270) it was -0.283. The z-score in assay [2] was -0.201; in assay [3] it was -1.18 (inactive); in assay [4], 0.451 (inactive); in assay [5], 0.0168 (inactive).
In the case of `C=C(CCCC)/C(=C/C[C@H](OC(C)=O)c1ccccc1OCCO)c1cc(C(=O)OC)ccc1OC`, the composite z-score in assay [1] is 0.0757 (inactive); in the assay with XIP peptide (Xip251-270) it was -0.167. The z-score in assay [2] was -2.66; in assay [3], -3.55 (inactive); in assay [4], -0.836 (inactive); in assay [5], -0.714 (inactive).
On to `CCCC[C@@H]1C[C@H]1[C@@H](NC(=O)c1ccccc1)c1ccc(C(=O)OC)cc1`, for which the results for the composite z-score (in assay [1]; in the assay on XIP peptide (Xip251-270)) were -0.0225 (inactive) and 0.221, respectively. Moreover, the z-score in assay [2] is -0.0079; in assay [3], -3.64 (inactive); in assay [4] it was 0.665 (inactive); in assay [5] it was 0.454 (inactive).
For `COc1cc2c(cc1OC)CN(C(=O)[C@@H]1[C@H]3C(=O)O[C@H](c4ccccc4)[C@H](c4ccccc4)N3[C@H](c3ccc(O)cc3)[C@@]13C(=O)Nc1ccccc13)CC2`, the values for the composite z-score (in assay [1]; with XIP peptide (Xip251-270)) were 0.0997 (inactive) and 0.686, respectively. For the same molecule, the z-score in assay [2] is -1.42; in assay [3], -2.32 (inactive); in assay [4] it was -0.478 (inactive); in assay [5], -0.728 (inactive).
Consider `CC(C)NC(=O)[C@@H]1c2ccccc2C(=O)N(C2Cc3ccccc3C2)[C@H]1c1ccc(CO)cc1`, for which the composite z-score in assay [1] is 0.536 (inactive); in the assay on XIP peptide (Xip251-270), 0.787. Besides, the z-score in assay [2] was -0.826; in assay [3], -1.94 (inactive); in assay [4], -0.24 (inactive); in assay [5] it was 0.0987 (inactive).
In the case of `CC(C)OC(=O)C=C1C[C@@H](c2ccccn2)O[C@@H](c2ccccn2)O1`, the values for the composite z-score (in assay [1]; in the assay with XIP peptide (Xip251-270)) were 1.4 (inactive) and -0.0957, respectively. The z-score was -0.929 in assay [2], -5.67 (inactive) in assay [3], 0.367 (inactive) in assay [4] and 0.129 (inactive) in assay [5].
In the case of `CCC(CC)C(O)C1C=CC2C(=O)NC(=O)C2N1Nc1ccccn1` (stereo unspecified), the composite z-score in assay [1] is -0.471 (inactive); with XIP peptide (Xip251-270), 0.579. Further, the z-score was -0.3 in assay [2], -0.375 (inactive) in assay [3], 0.933 (inactive) in assay [4] and 0.481 (inactive) in assay [5].
As to `COC(=O)[C@@]1(Cc2ccc(OC)cc2)[C@H]2c3cc(C(=O)N(C)C)n(CCc4ccccn4)c3C[C@H]2CN1C(=O)c1ccccc1`, the composite z-score in assay [1] is -0.312 (inactive); with XIP peptide (Xip251-270), -0.7. Further, the z-score in assay [2] was -1.52; in assay [3], -2.39 (inactive); in assay [4], 0.808 (inactive); in assay [5] it was 0.0643 (inactive).
`CCCC[C@@H]1C[C@H]1[C@@H](NC(=O)c1ccco1)c1ccc(-c2ccccc2)cc1`: the composite z-score was -0.781 (inactive) in assay [1] and -0.321 with XIP peptide (Xip251-270). Also, the z-score in assay [2] is -0.937; in assay [3], 0.141 (inactive); in assay [4], 0.353 (inactive); in assay [5], 0.0955 (inactive).
Turning to `O=C1C[C@@](C(=O)NCC(F)(F)F)(c2ccc([N+](=O)[O-])cc2)[C@@H](c2ccc(CO)cc2I)N1C1CCCCC1`, the composite z-score in assay [1] was 0.469 (inactive); in the assay on XIP peptide (Xip251-270), 0.778. Also, the z-score in assay [2] was -1.26; in assay [3] it was -4.99 (inactive); in assay [4] it was -0.171 (inactive); in assay [5], 0.187 (inactive).
Turning to `CO[C@H]1O[C@H](CO)[C@@H](OC(=O)Nc2ccccc2)[C@H](OC(=O)Nc2ccccc2)[C@@H]1OC(=O)Nc1ccccc1`, the results for the composite z-score (in assay [1]; in the assay on XIP peptide (Xip251-270)) were 0.228 (inactive) and 0.642, respectively. The z-score in assay [2] was -1.43; in assay [3], -6.12 (inactive); in assay [4], 0.0303 (inactive); in assay [5], 0.502 (inactive).
Turning to `Cc1ccc([C@@H]2C[C@@H](Sc3ccccc3)[C@H](C(=O)O)CN2S(=O)(=O)c2ccc(C)cc2)cc1`, the composite z-score in assay [1] is 0.571 (inactive); in the assay with XIP peptide (Xip251-270), 0.8. Also, the z-score was -0.706 in assay [2], -7.26 (inactive) in assay [3], 0.57 (inactive) in assay [4] and 0.498 (inactive) in assay [5].
Take `COC(=O)[C@]1(CCC(=O)OC(C)(C)C)N=C(c2ccc(OCCCO)cc2)O[C@@H]1c1ccccc1CN=[N+]=[N-]`: the composite z-score in assay [1] is 1.52 (inactive); in the assay with XIP peptide (Xip251-270), 0.767. The z-score is -2.03 in assay [2], -0.506 (inactive) in assay [3], 0.121 (inactive) in assay [4] and -0.0667 (inactive) in assay [5].
On to `COC(=O)C(CC#Cc1ccc2c(c1)[C@]1(C(=O)N2)[C@H](C(=O)Nc2nc3ccccc3s2)[C@H]2C(=O)O[C@H](c3ccccc3)[C@H](c3ccccc3)N2[C@@H]1c1ccc(O)cc1)C(=O)OC`, for which the results for the composite z-score (in assay [1]; with XIP peptide (Xip251-270)) were 0.297 (inactive) and 0.794, respectively. In addition, the z-score was -1.89 in assay [2], -0.424 (inactive) in assay [3], -0.558 (inactive) in assay [4] and -1.09 (inactive) in assay [5].
Consider `C=CC[C@@]1(C(=O)NCCN2CCOCC2)N=C(c2ccc(OCCCO)cc2)O[C@@H]1c1ccccc1N=[N+]=[N-]`, for which the composite z-score in assay [1] is 2.32 (inactive); in the assay on XIP peptide (Xip251-270), -0.0559. The z-score in assay [2] was -2.21; in assay [3], -6.17 (inactive); in assay [4], 0.003 (inactive); in assay [5], -0.0928 (inactive).
As to `COC(=O)[C@@]1(Cc2ccc(F)cc2)[C@H]2c3cc(C(=O)N4CCCC4)n(Cc4ccc(S(C)(=O)=O)cc4)c3C[C@H]2CN1C(=O)c1ccccc1`, the composite z-score in assay [1] was 0.845 (inactive); in the assay on XIP peptide (Xip251-270), 0.116. The z-score is -1.46 in assay [2], -4.4 (inactive) in assay [3], 0.396 (inactive) in assay [4] and 0.172 (inactive) in assay [5].
On to `CC(C)[Si]1(C(C)C)O[C@@H](c2ccccc2)c2cc(-c3ccc(-c4ccc(Cl)c(Cl)c4)o3)nc(-c3ccccc3)c21`, for which the values for the composite z-score (in assay [1]; with XIP peptide (Xip251-270)) were -0.142 (inactive) and 0.6, respectively. Moreover, the z-score in assay [2] is 0.283; in assay [3] it was -1.68 (inactive); in assay [4], 0.025 (inactive); in assay [5], -0.606 (inactive).
Take `NC(=O)NCC#Cc1ccc2c(c1)[C@]1(C(=O)N2)[C@H](c2ccccc2OCCO)N2[C@H](c3ccccc3)[C@H](c3ccccc3)OC(=O)[C@H]2[C@@H]1C(=O)Nc1nc2ccccc2s1`: the composite z-score is 0.213 (inactive) in assay [1] and 0.324 with XIP peptide (Xip251-270). In addition, the z-score in assay [2] is -1.89; in assay [3], 1.61 (inactive); in assay [4], 0.164 (inactive); in assay [5], 0.212 (inactive).
Regarding `CNS(=O)(=O)c1ccc(C)cc1`, the composite z-score in assay [1] is 0.493 (inactive); in the assay on XIP peptide (Xip251-270) it was -0.259. Further, the z-score in assay [2] is 0.749; in assay [3], -0.38 (inactive); in assay [4], -0.41 (inactive); in assay [5], -0.155 (inactive).
On to `CC#CC(=O)Oc1ccccc1C=CC(=O)OCC`, for which the composite z-score is 0.0524 (inactive) in assay [1] and 0.106 in the assay with XIP peptide (Xip251-270). For the same molecule, the z-score was -0.418 in assay [2], -2.38 (inactive) in assay [3], 0.367 (inactive) in assay [4] and 0.195 (inactive) in assay [5].
